SMILES strings stand for the structures. About 17,000 (4.7%) of roughly 360,000 compounds were called active. About 5% were inconclusive and are not listed. The sample as a whole holds a higher share of actives than the screen did. Unmarked numbers belong to inactive results. Cut-off read from the data, not from the text of the source: active = activity change below about -50%; inconclusive = mostly about -30% to -49%; inactive = weaker than that.
% is set by controls: 0 for no effect and ±100 for the full control effect.

A short description of this experiment: qHTS for Inhibitors of Inflammasome Signaling: IL-1-beta AlphaLISA Primary Screen. The settings on record: THP-1 LPS/ATP IL-1B secretion, 16 h; at 57.5 µM, active compounds read low. The source says:
Inflammasomes are a set of intracellular multi-protein complexes that enable autocatalytic activation of inflammatory caspases and drive the innate immune response to counter harmful agents. […] A qHTS assay, based on AlphaLISA technology, was developed to screen the Molecular Libraries Small Molecule Repository (MLSMR) to look for novel inflammasome inhibitors. The assay detects IL-1B using AlphaLISA anti-IL-1B acceptor and donor beads. A decreased emission signal, indicating reduced IL-1B secretion, is the desired outcome for this assay. NIH Chemical Genomics Center [NCGC] NIH Molecular Libraries Probe Centers Network [MLPCN] MLPCN Grant: MH095513 Assay Provider: Shyam Biswal Ph.D., Johns Hopkins University Immunity. 2012 Jul 27;37(1):85-95. PMID: 22819042 [2] Curr Pharm Des. 2012;18(16):2320-8. PMID: 22390695
Three microliters containing 3000 THP-1 cells were dispensed into the wells of solid, white, tissue culture treated Greiner 1,536-well plates. Library compounds and positive control, Glyburide, were pin-transferred (23 nL) by a Kalypsys pin-tool equipped with a 1,536-pin array, resulting in final compound concentration ranges of 2.5 nM to 57.5 uM. After 1 hr of cell culture incubation (37 °C, 5% CO2), 1 microL of 1 microg/mL lipopolysaccharide (250 ng/mL, final) and 5 mM ATP (1.25 mM, final) were added to stimulate the cells. After 16 hr of cell culture incubation with the compounds, 1.5 uL of anti-IL-1B acceptor beads (6 ug/mL, final) and biotinylated antibody (0.6 nM, final) were added to the plate, followed by a 1 hr incubation at ambient temperature. To detect the secreted IL-1B, 1.5 uL of AlphaLISA SA-Donor beads (24 ug/mL, final) were added, followed by 30 min of incubation in the dark at ambient temperature. The AlphaLISA signal was read by a PerkinElmer EnVision plate reader with an ultrasensitive luminescence detector and 1536 Plate HTS AlphaScreen aperture (excitation of 680nm and emission of 615nm).
On to `CCCCC(=O)N1CC2(C)CN(C(=O)CCCC)CC(C)(C1)C2=O`, for which the activity change is 14%.

Turning to `O=C1CCC(=O)N1CCC(=O)N(C(=O)NC1CCCCC1)C1CCCCC1`, the activity change is -5.97%.

For the compound `Cc1csc(SCC(=O)Nc2ccc(C)c(S(=O)(=O)N(C)C)c2)n1`, the activity change is 42.7%.

Take `CCCNC(=O)C1(C)CCN1C(=O)Cc1ccc(-c2ccccc2)cc1` (configuration not stated): the activity change is -1.04%.

With `CCCCCCSc1ccc([C@@H]2[C@H]3C(=O)N(CC)C(=O)[C@H]3[C@]3(C(=O)OC)CCCCN23)cc1`, the activity change was 144%.

As to `Cc1ccc(-c2nn(-c3ccccc3)cc2C(=O)Nc2cccc(S(=O)(=O)N3CCOCC3)c2)cc1`, the activity change is -2.09%.

With `CCOc1ccc(CCN2C(=O)C(=O)N([C@@H](Cc3ccc(O)cc3)CN3CCC[C@H]3CN3C(=O)C(=O)NC[C@@H]3CC(C)C)C[C@@H]2Cc2ccccc2)cc1`, the activity change was 13.9%.

Consider `CC(CN1CCCCC1)c1ccccc1` (configuration not stated), for which the activity change is 11.2%.

Regarding `CC(=O)Oc1ccc(N(C(C)=O)S(=O)(=O)c2ccc3ccccc3c2)cc1Br`, the activity change was -50% (active).

Take `CC(C)(C)NCC(O)COc1cccc2[nH]c(=O)[nH]c12` (configuration not stated): the activity change was 4.98%.

For `O=C(NCc1ccc(F)cc1)c1cc(C2CCCCN2C(=O)c2cccs2)on1` (configuration not stated), the activity change was -12.4%.

Turning to `CCCCCCC(=O)Nc1nc(C)c(-c2csc(Nc3cccc(OC)c3)n2)s1`, the activity change is -17.4%.

For `O=C1C=C(NS(=O)(=O)c2ccccc2)C(=O)c2ccccc21`, the activity change was -0.814%.

On to `CC(C)N=C1CCCC1C(=S)SSC(=S)C1CCCC1=NC(C)C` (configuration not stated), for which the activity change is -104% (active).

With `CC(=O)c1c(C)[nH]c(C(=O)COC(=O)c2cccc(S(=O)(=O)N(C)c3ccccc3)c2)c1C`, the activity change is -12.5%.

In the case of `O=C(OCc1ccccc1)N1CCC2CC1c1ccc(-c3ccc4c(c3)OCO4)cc12` (configuration not stated), the activity change is 20%.

Take `CCOC(=O)[C@]12CCC=C1N(CCC1=CCCCC1)C(=O)[C@H](CC(=O)NCc1ccc(C)o1)C2`: the activity change is 13.9%.

Turning to `CCOC(=O)c1cnn2c(SC)ncnc12`, the activity change was -22.6%.

With `C[C@]12CC[C@H](O)CC1=CCC1C2CC[C@@]2(C)C1CC[C@@H]2NC(=O)CCC(=O)O` (some centres not stated), the activity change is 14.7%.

As to `O=C(Nc1ccc(C(=O)N2CCOCC2)cc1)Nc1cccc(C(F)(F)F)c1`, the activity change is -10.3%.

Turning to `COc1ccc(C=C2CCC3C(CCCC34OCCO4)C2=O)cc1` (configuration not stated), the activity change was -24.6%.

`O=C(O)C(CCc1ccccn1)c1ccccc1` (configuration not stated): the activity change is -10.2%.

In the case of `O=C(CSc1ncn[nH]1)Nc1ccnc2ccccc12`, the activity change was 11%.

`O=C1N[C@@H](c2ccccc2)COC(=O)[C@H](Cc2ccc(F)cc2)C/C=C\C[C@@H]1CC(=O)N(CCO)Cc1ccccc1`: the activity change is -68.1% (active).

For the compound `Nc1cc(=O)c2[nH]cnc2[nH]1`, the activity change was 17.6%.

For `CCc1noc(C)c1C(=O)NNC(=O)c1ccc(F)cc1`, the activity change is 10.8%.

Turning to `Cc1cccc(CN2CCN(C3CN(Cc4cn(Cc5cc(C)cc(C)c5)nn4)S(=O)(=O)C3)CC2)c1` (configuration not stated), the activity change is -18.8%.

Take `CCOC(=O)c1cnn(Cc2ccccc2Cl)c1N`: the activity change is 0.436%.

As to `CCN1C(=O)[C@@H]2[C@@H]3CN(S(=O)(=O)c4ccccc4C)[C@@H](c4ccc(Cl)cc4)[C@@H]3C(=O)C[C@@H]2C1=O`, the activity change is -15.9%.

Take `Cc1ccc(S(=O)(=O)NCCC(=O)NC2CCN(Cc3ccccc3)CC2)cc1`: the activity change was -11.3%.

With `CCOC(=O)c1nnn(CC(=O)Nc2cccc(F)c2)c1C(=O)OCC`, the activity change was -64.5% (active).

As to `CCOC(=O)[C@@H]1[C@H]2COc3ccc(Br)cc3[C@H]2N2C(=O)N(c3ccc(Cl)cc3)C(=O)[C@@]12C`, the activity change was 8.14%.

For `NC1=NOC(=O)C1C1CCCCC1` (configuration not stated), the activity change was -14.1%.

Turning to `Cc1cc2nc(-c3ccc(F)cc3)c(Cc3ccsc3)n2c(C)c1Br`, the activity change was 14%.

Take `O=c1c2c(-c3ccccc3)ccnc2[nH]n1-c1ccccc1`: the activity change was -16.4%.

On to `O=S1(=O)CC(N2CCN(Cc3ccccc3F)CC2)CN1Cc1cn(Cc2cccc(C(F)(F)F)c2)nn1` (configuration not stated), for which the activity change is -6.73%.

For `COc1ccc(C(=O)Nc2ccc(F)cc2F)cc1`, the activity change was -11.8%.

In the case of `Cn1c(=O)c2c(nc(SCCNS(=O)(=O)c3ccccc3)n2C)n(C)c1=O`, the activity change is 29.8%.

For `CCOC(=O)C(=Cc1ccccc1OC)C(=O)OCC`, the activity change was -99.3% (active).

`CCOC(=O)C1(Cc2ccc(Cl)cc2)CCN(C(=O)C2=NNC(=O)CC2)CC1`: the activity change was 5.99%.

As for `Cc1cc(C)c2[nH]c(=O)c(C(c3nnnn3Cc3ccc4c(c3)OCO4)N3CCCC3)cc2c1` (configuration not stated), the activity change is -10.3%.

In the case of `CCOc1ccc(S(=O)(=O)NCCC(=O)NCC(C)(C)N2CCOCC2)cc1`, the activity change is 12.3%.

For the compound `Cc1csc(NC(=S)Nc2cccc(Cl)c2)n1`, the activity change is -99.2% (active).

For the compound `O=C1CC(c2ccccc2)=NN1c1ccc([N+](=O)[O-])cc1`, the activity change was -62.7% (active).

As for `N#CCSc1ccccc1NC(=O)CN1C(=O)NC(CCc2ccccc2)C1=O` (configuration not stated), the activity change is 12.1%.

Take `CCN(CC)C(=O)C1=C(C)N(Cc2ccc(F)cc2)C(=O)C(CC(=O)NC2CCCC2)C1` (configuration not stated): the activity change was 3.15%.

In the case of `COc1cc(/C=C2\Oc3ccc(C#Cc4ccc(O)cc4)cc3C2=O)cc(OC)c1`, the activity change was -79.1% (active).

Take `CC[C@H]1CN2CCc3cc(OC)c(OC)cc3[C@@H]2C[C@@H]1C[C@H]1NCCc2cc(OC)c(OC)cc21`: the activity change is -106% (active).

As to `CCO/N=C(/C)c1c(O)cc(-c2ccccc2)n(-c2ccccc2)c1=O`, the activity change is 17.3%.

Take `COc1ccc(CCNC(=O)c2cnc(Cl)c(Cl)c2)cc1`: the activity change is -107% (active).

On to `CC(=O)Nc1ccc(NC(=O)C(C)OC(=O)c2ccccc2C(=O)c2ccc(Cl)c([N+](=O)[O-])c2)cc1` (configuration not stated), for which the activity change was -108% (active).

In the case of `Cc1ccccc1NC(=O)Cn1cc(C(=O)C2CC2)c2ccccc21`, the activity change was 16.9%.

The values are drawn from PubChem BioAssay AID743279 (National Center for Advancing Translational Sciences (NCATS), 2014).
